{"source": "the supplement of paper PMC8728848", "assay_in_all_cases": "glycan array binding signal (z-score within array); higher = stronger binding", "conditions_in_all_cases": "glycan notation: IUPAC condensed, linker removed", "key": {"[1]": {"target": "Fuc(a1-2)Gal(b1-3)GlcNAc(b1-2)Man(a1-3)[Fuc(a1-2)Gal(b1-3)GlcNAc(b1-2)Man(a1-6)]Man(b1-4)GlcNAc(b1-4)[Fuc(a1-6)]GlcNAc", "method_in_brief": "(§1)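 Negative Z-scores can be read as non-binding. The Z-score is calculated within each array and then averaged across arrays of one protein sequence at different concentrations or buffers and across linkers. Arrays, 3228 in all, were curated from the Consortium for Functional Glycomics database and kept only where the protein sequence was available.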"}, "[2]": {"target": "Fuc(a1-2)Gal(b1-3)GlcNAc(b1-3)[Fuc(a1-2)Gal(b1-3)GlcNAc(b1-6)]GalNAc", "method_in_brief": "as §1"}, "[3]": {"target": "Fuc(a1-2)Gal(b1-3)[Fuc(a1-4)]GlcNAc(b1-3)[Gal(b1-4)GlcNAc(b1-6)]Gal(b1-4)Glc", "method_in_brief": "as §1"}, "[4]": {"target": "Fuc(a1-2)Gal(b1-4)GlcNAc(b1-3)Gal(b1-4)GlcNAc(b1-2)Man(a1-3)[Fuc(a1-2)Gal(b1-4)GlcNAc(b1-3)Gal(b1-4)GlcNAc(b1-2)Man(a1-6)]Man(b1-4)GlcNAc(b1-4)GlcNAc", "method_in_brief": "as §1"}, "[5]": {"target": "Fuc(a1-2)[Gal(a1-3)]Gal(b1-4)GlcNAc", "method_in_brief": "as §1"}, "[6]": {"target": "Fuc(a1-2)[Gal(a1-3)]Gal(b1-4)GlcNAc(b1-3)[Fuc(a1-2)[Gal(a1-3)]Gal(b1-4)GlcNAc(b1-6)]GalNAc", "method_in_brief": "as §1"}, "[7]": {"target": "Fuc(a1-2)[GalNAc(a1-3)]Gal(b1-3)GlcNAc(b1-6)GalNAc", "method_in_brief": "as §1"}, "[8]": {"target": "Fuc(a1-3)[Gal(b1-4)]GlcNAc(b1-3)GalNAc", "method_in_brief": "as §1"}, "Fuc(a1-4)GlcNAc": {"target": "Fuc(a1-4)GlcNAc", "method_in_brief": "as §1"}, "Fuc(b1-3)GlcNAc": {"target": "Fuc(b1-3)GlcNAc", "method_in_brief": "as §1"}, "[9]": {"target": "Gal(a1-3)Gal(b1-4)[Fuc(a1-3)]GlcNAc(b1-2)Man(a1-3)[Gal(a1-3)Gal(b1-4)[Fuc(a1-3)]GlcNAc(b1-2)Man(a1-6)]Man(b1-4)GlcNAc(b1-4)GlcNAc", "method_in_brief": "as §1"}, "Gal(a1-4)GlcNAc": {"target": "Gal(a1-4)GlcNAc", "method_in_brief": "as §1"}, "[10]": {"target": "Gal(b1-3)GlcNAc(a1-6)Gal(b1-4)GlcNAc", "method_in_brief": "as §1"}, "[11]": {"target": "Gal(b1-4)GlcNAc(b1-3)Gal(b1-3)GalNAc", "method_in_brief": "as §1"}, "[12]": {"target": "Gal(b1-4)GlcNAc(b1-3)Gal(b1-3)GlcNAc", "method_in_brief": "as §1"}, "[13]": {"target": "Gal(b1-4)GlcNAc(b1-3)Gal(b1-4)GlcNAc(b1-2)[Gal(b1-4)GlcNAc(b1-3)Gal(b1-4)GlcNAc(b1-6)]Man(a1-6)[Gal(b1-4)GlcNAc(b1-3)Gal(b1-4)GlcNAc(b1-2)Man(a1-3)]Man(b1-4)GlcNAc(b1-4)GlcNAc", "method_in_brief": "as §1"}, "[14]": {"target": "Gal(b1-4)GlcNAc(b1-3)Gal(b1-4)GlcNAc(b1-3)Gal(b1-4)GlcNAc(b1-3)Gal(b1-4)GlcNAc(b1-2)[Gal(b1-4)GlcNAc(b1-3)Gal(b1-4)GlcNAc(b1-3)Gal(b1-4)GlcNAc(b1-3)Gal(b1-4)GlcNAc(b1-6)]Man(a1-6)[Gal(b1-4)GlcNAc(b1-3)Gal(b1-4)GlcNAc(b1-3)Gal(b1-4)GlcNAc(b1-3)Gal(b1-4)GlcNAc(b1-2)Man(a1-3)]Man(b1-4)GlcNAc(b1-4)[Fuc(a1-6)]GlcNAc", "method_in_brief": "as §1"}, "[15]": {"target": "Gal(b1-4)GlcNAc(b1-3)Gal(b1-4)GlcNAc(b1-3)Gal(b1-4)GlcNAc(b1-3)Gal(b1-4)GlcNAc(b1-3)Gal(b1-4)GlcNAc(b1-2)Man(a1-3)[Gal(b1-4)GlcNAc(b1-3)Gal(b1-4)GlcNAc(b1-3)Gal(b1-4)GlcNAc(b1-3)Gal(b1-4)GlcNAc(b1-3)Gal(b1-4)GlcNAc(b1-2)Man(a1-6)]Man(b1-4)GlcNAc(b1-4)[Fuc(a1-6)]GlcNAc", "method_in_brief": "as §1"}, "[16]": {"target": "Gal3S(b1-3)[Fuc(a1-4)]GlcNAc", "method_in_brief": "as §1"}, "Gal3S(b1-4)Glc": {"target": "Gal3S(b1-4)Glc", "method_in_brief": "as §1"}, "[17]": {"target": "Gal3S(b1-4)[Fuc(a1-3)]GlcNAc6S", "method_in_brief": "as §1"}, "[18]": {"target": "GalNAc(a1-3)GalNAc(b1-3)Gal(a1-4)Gal(b1-4)GlcNAc", "method_in_brief": "as §1"}, "Glc(b1-6)Glc": {"target": "Glc(b1-6)Glc", "method_in_brief": "as §1"}, "[19]": {"target": "GlcNAc(a1-4)Gal(b1-4)GlcNAc(b1-3)Gal(b1-4)[Fuc(a1-3)]GlcNAc(b1-3)Gal(b1-4)[Fuc(a1-3)]GlcNAc", "method_in_brief": "as §1"}, "[20]": {"target": "GlcNAc(b1-2)Man(a1-3)[GlcNAc(b1-2)Man(a1-6)]Man(b1-4)GlcNAc(b1-4)GlcNAc", "method_in_brief": "as §1"}, "Kdn(a2-3)Gal(b1-3)GlcNAc": {"target": "Kdn(a2-3)Gal(b1-3)GlcNAc", "method_in_brief": "as §1"}, "[21]": {"target": "Man(a1-2)Man(a1-3)[Man(a1-2)Man(a1-6)]Man", "method_in_brief": "as §1"}, "[22]": {"target": "Man(a1-2)Man(a1-3)[Man(a1-6)]Man(a1-6)[Man(a1-2)Man(a1-3)]Man(b1-4)GlcNAc(b1-4)GlcNAc", "method_in_brief": "as §1"}, "[23]": {"target": "Man(a1-2)Man(a1-6)[Man(a1-3)]Man(a1-6)[Man(a1-2)Man(a1-2)Man(a1-3)]Man", "method_in_brief": "as §1"}, "[24]": {"target": "Neu5Ac(a2-3)Gal(b1-3)[GlcNAc(b1-6)]GalNAc", "method_in_brief": "as §1"}, "[25]": {"target": "Neu5Ac(a2-3)Gal(b1-3)[Neu5Ac(a2-6)]GalNAc", "method_in_brief": "as §1"}, "Neu5Ac(a2-3)Gal(b1-4)Glc": {"target": "Neu5Ac(a2-3)Gal(b1-4)Glc", "method_in_brief": "as §1"}, "[26]": {"target": "Neu5Ac(a2-3)Gal(b1-4)GlcNAc(b1-2)Man", "method_in_brief": "as §1"}, "[27]": {"target": "Neu5Ac(a2-3)Gal(b1-4)GlcNAc(b1-3)Gal(b1-4)GlcNAc(b1-3)[Neu5Ac(a2-3)Gal(b1-4)GlcNAc(b1-3)Gal(b1-4)GlcNAc(b1-6)]GalNAc", "method_in_brief": "as §1"}, "[28]": {"target": "Neu5Ac(a2-3)Gal(b1-4)GlcNAc(b1-3)GalNAc", "method_in_brief": "as §1"}, "[29]": {"target": "Neu5Ac(a2-3)Gal(b1-4)[Fuc(a1-3)]GlcNAc(b1-6)[Gal(b1-3)]GalNAc", "method_in_brief": "as §1"}, "[30]": {"target": "Neu5Ac(a2-6)Gal(b1-4)GlcNAc", "method_in_brief": "as §1"}, "[31]": {"target": "Neu5Ac(a2-6)Gal(b1-4)GlcNAc(b1-3)GalNAc", "method_in_brief": "as §1"}, "[32]": {"target": "Neu5Ac(a2-6)GalNAc(b1-4)GlcNAc", "method_in_brief": "as §1"}, "[33]": {"target": "Neu5Ac(a2-6)GlcNAc(b1-4)GlcNAc(b1-4)GlcNAc", "method_in_brief": "as §1"}}, "note": "Shown is part of a subset that was picked to be rich in the strongest signals."}
{"binder": "BC2LB (Burholderia cenocepacia), B4EH85_BURCJ (protein) MGSSHHHHHHSSGENLYFQGHMSQPFTHDDLYALLQLAGNDATAVQANGDQAVLDRMRQFMTAQLVEKLPQYDVFVDIATIPYSFDVGSWQNKVKTDAAGEVVACTVTWAGAPGVLPGAAAKFGVGAVVNYFSKATPH", "values": [{"measurement": "glycan array binding signal (z-score)", "setting": "[1]", "result": -0.135}, {"measurement": "glycan array binding signal (z-score)", "setting": "[2]", "result": -0.166}, {"measurement": "glycan array binding signal (z-score)", "setting": "[3]", "result": -0.251}, {"measurement": "glycan array binding signal (z-score)", "setting": "[4]", "result": 0.245}, {"measurement": "glycan array binding signal (z-score)", "setting": "[5]", "result": -0.238}, {"measurement": "glycan array binding signal (z-score)", "setting": "[6]", "result": 6.98}, {"measurement": "glycan array binding signal (z-score)", "setting": "[7]", "result": 7.53}, {"measurement": "glycan array binding signal (z-score)", "setting": "[8]", "result": 0.001}, {"measurement": "glycan array binding signal (z-score)", "setting": "Fuc(a1-4)GlcNAc", "result": 2.88}, {"measurement": "glycan array binding signal (z-score)", "setting": "Fuc(b1-3)GlcNAc", "result": 1.63}, {"measurement": "glycan array binding signal (z-score)", "setting": "[9]", "result": 0.053}, {"measurement": "glycan array binding signal (z-score)", "setting": "Gal(a1-4)GlcNAc", "result": -0.101}, {"measurement": "glycan array binding signal (z-score)", "setting": "[10]", "result": -0.227}, {"measurement": "glycan array binding signal (z-score)", "setting": "[11]", "result": -0.131}, {"measurement": "glycan array binding signal (z-score)", "setting": "[12]", "result": -0.143}, {"measurement": "glycan array binding signal (z-score)", "setting": "[13]", "result": 11.3}, {"measurement": "glycan array binding signal (z-score)", "setting": "[14]", "result": -0.198}, {"measurement": "glycan array binding signal (z-score)", "setting": "[15]", "result": 0.012}, {"measurement": "glycan array binding signal (z-score)", "setting": "[16]", "result": 0.995}, {"measurement": "glycan array binding signal (z-score)", "setting": "Gal3S(b1-4)Glc", "result": 1.52}, {"measurement": "glycan array binding signal (z-score)", "setting": "[17]", "result": 0.149}, {"measurement": "glycan array binding signal (z-score)", "setting": "[18]", "result": -0.055}, {"measurement": "glycan array binding signal (z-score)", "setting": "Glc(b1-6)Glc", "result": 0.216}, {"measurement": "glycan array binding signal (z-score)", "setting": "[19]", "result": 1.79}, {"measurement": "glycan array binding signal (z-score)", "setting": "[20]", "result": -0.234}, {"measurement": "glycan array binding signal (z-score)", "setting": "Kdn(a2-3)Gal(b1-3)GlcNAc", "result": -0.201}, {"measurement": "glycan array binding signal (z-score)", "setting": "[21]", "result": -0.345}, {"measurement": "glycan array binding signal (z-score)", "setting": "[22]", "result": -0.397}, {"measurement": "glycan array binding signal (z-score)", "setting": "[23]", "result": -0.2}, {"measurement": "glycan array binding signal (z-score)", "setting": "[24]", "result": -0.242}, {"measurement": "glycan array binding signal (z-score)", "setting": "[25]", "result": 2.87}, {"measurement": "glycan array binding signal (z-score)", "setting": "Neu5Ac(a2-3)Gal(b1-4)Glc", "result": 5.24}, {"measurement": "glycan array binding signal (z-score)", "setting": "[26]", "result": 2.39}, {"measurement": "glycan array binding signal (z-score)", "setting": "[27]", "result": -0.203}, {"measurement": "glycan array binding signal (z-score)", "setting": "[28]", "result": -0.104}, {"measurement": "glycan array binding signal (z-score)", "setting": "[29]", "result": -0.247}, {"measurement": "glycan array binding signal (z-score)", "setting": "[30]", "result": -0.206}, {"measurement": "glycan array binding signal (z-score)", "setting": "[31]", "result": 10.1}, {"measurement": "glycan array binding signal (z-score)", "setting": "[32]", "result": -0.418}, {"measurement": "glycan array binding signal (z-score)", "setting": "[33]", "result": -0.338}]}
